Assay results published in PubChem BioAssay AID504861 (Broad Institute, 2011).
The campaign covered roughly 1,200 compounds. About 290 (24%) were called active. About 3% were inconclusive and are not listed.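 The calls were made as follows: active = compounds lowering cell viability signal with fitted half-maximal concentration at most ten times their highest tested concentration; inconclusive = flat fit with 30 to 70% signal loss, or poor fit; inactive = the rest.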 Only a sample is shown. Results with a measured potency or affinity are listed apart.

Test: HEK293T cell viability reduction, dose response, cytotoxicity control for LMP1 NF-kB inhibitor project, CellTiter-Glo luminescence, cherry-picks (AID 504861)
Conditions: CellTiter-Glo ATP luminescence, 48 h; series mostly up to 26 µM

SMILES | outcome
O=S(=O)(N/N=C/c1ccccc1F)c1ccccc1 | inactive
Cc1cc(N2CCOCC2)c2c(N)c(Br)cc(C)c2n1 | inactive
C=CCn1c(=O)/c(=C/c2ccc(Cl)cc2)s/c1=C(\C#N)c1nnc2n1CCCCC2 | inactive
NC(=O)CC(NC(=O)c1ccccc1)c1ccc(NC2CCN(Cc3ccccc3)CC2)c([N+](=O)[O-])c1 (stereo unspecified) | inactive
C=CCN1CCN(C(CC(C)C)c2nnnn2CCOC)CC1 (stereo unspecified) | inactive
O=C(CCS(=O)(=O)c1ccccc1)Nc1nccs1 | inactive
CCC(C)(C)NC(=O)C(c1ccc(F)cc1)N(CCOC)C(=O)CCC(=O)Nc1nccs1 (stereo unspecified) | inactive
CCC(=O)OC1c2ccccc2C(=O)N1Cc1ccccc1 (stereo unspecified) | inactive
COc1ccc(S(=O)(=O)N2CCN(CC(=O)Nc3cc(OC)cc(OC)c3)CC2)cc1 | inactive
COC(=O)C1=C(C(=O)c2ccccc2)C(c2ccccc2)n2nnnc2N1 (stereo unspecified) | inactive
O=C(CN1C(=O)CCOc2ccccc21)Nc1ccc(Cl)c(S(=O)(=O)N2CCOCC2)c1 | inactive
CCCCCCCCOC(=O)/C=C/c1c(C)[nH]c(=O)[nH]c1=O | inactive
Cc1c(NC(=O)c2cc(-c3cccs3)nc3ccccc23)c(=O)n(-c2ccccc2)n1C | inactive
Cn1cccc1/C=C1\CC(C(C)(C)C)C/C(=C\c2cccn2C)C1=O (stereo unspecified) | inactive
O=C(c1ccc(COc2ccccc2Cl)o1)N1CCCC1 | inactive
CCCCCCNC(=O)O[C@]12C[C@@H](C(=O)OC)[C@@H](C(=O)OC)C[C@@]1(O)CN(S(=O)(=O)c1ccc(C)cc1)C2 | inactive
COC(=O)CN(c1ccccc1F)S(=O)(=O)c1ccc(C)cc1 | inactive
COc1ccc(-c2[nH]ncc2-c2ccc3c(c2)OCCO3)c(O)c1 | inactive
N#CC1=C(N)OC2=C(C(=O)CCC2)C12C(=O)N1CCCc3cccc2c31 (stereo unspecified) | inactive
COC(CNC(=O)c1ccc(N2CCC3(CC2)OCCO3)c([N+](=O)[O-])c1)OC | inactive
COc1ccc(C)cc1S(=O)(=O)N(CC(=O)Nc1cc([N+](=O)[O-])ccc1C)c1ccc(C)c(C)c1 | inactive
Cc1cc(C(=O)COC(=O)c2cccc(NS(C)(=O)=O)c2)c(C)n1CC1CCCO1 (stereo unspecified) | inactive

SMILES | outcome
O=C(O)c1cccc(NC(=O)c2cn(-c3ccccc3)nc2-c2ccc(F)cc2)c1 | inactive
Cc1ccc(C(=O)Nc2ncc3c(Cl)cccc3n2)cc1 | inactive
CCn1c(CCNC(=O)c2ccc(OC)cc2)nnc1SCc1ccc(Cl)cc1Cl | inactive
CC(C)(C)c1ccc(-c2noc(CCC(N)=O)n2)cc1 | inactive
CCOC(=O)c1cn2nc(N3CCCC3)ccc2n1 | inactive
Cc1ccc(NC(=S)NCc2cccs2)cc1 | inactive
O=C(Nc1cccc(Cl)c1)Nc1cccc(C(=O)O)c1 | inactive
Cc1ccc(NC(=O)C(=O)Nc2ccccn2)cc1 | inactive
S=C(NN=C1C2CC3CC(C2)CC1C3)Nc1ccccc1 | inactive
CNC1(C)[C@H]2CC[C@H](C2)C1(C)C (stereo partly specified) | inactive
CC(=O)c1cccc(NC(=O)Nc2ccc(C(=O)N3CCOCC3)cc2)c1 | inactive
CCCCCc1ccc(-c2ccc(/C=C/C(=O)O)cc2)nc1 | inactive
COc1ccc(-c2nc(C)ncc2-c2ccccc2)c(O)c1 | inactive
Cc1ccc(N(Cc2cc3ccccc3[nH]c2=O)C(=O)c2ccco2)c(C)c1 | inactive
O=C(O)c1cccc(Nc2ccnc(Nc3cccc(C(=O)O)c3)n2)c1 | inactive
CCN(C(=O)CSc1nnc(Nc2cccc(C)c2C)s1)C1CCS(=O)(=O)C1 (stereo unspecified) | inactive
COc1ccc(-c2nc(CN3CCC(C(=O)N4CCOCC4)CC3)c(C)o2)cc1C | inactive
Cc1cc(C)c2sc(NC(=O)C3CC3)nc2c1 | inactive
CCOC(=O)Oc1c(OC)cc(C(=O)O[C@@H]2C[C@@H]3CN4CCc5c([nH]c6cc(OC)ccc56)[C@H]4C[C@@H]3[C@H](C(=O)OC)[C@H]2OC)cc1OC | inactive
Nc1ccn([C@@H]2O[C@H](CO)[C@@H](O)[C@@H]2O)c(=O)n1 | inactive
Cc1cc(N2CCCC2=O)cc(C)c1S(=O)(=O)Nc1c(C)nn(C)c1C | inactive
Cn1cccc1-c1cc(C(=O)N2CCc3c([nH]c4ccccc34)C2c2ccccn2)[nH]n1 (stereo unspecified) | inactive

SMILES | outcome
COc1ccc(-c2oc3ncnc(NCCN4CCOCC4)c3c2-c2ccc(OC)cc2)cc1 | inactive
CSc1nc(C)nc2c1c(=O)n(C)c(=O)n2C | inactive
Cc1ccc(/C=C/c2nc3ccccc3s2)s1 | inactive
Cn1cc(CC(=O)NCCCN2CCCC2)c2ccccc21 | inactive
CCc1cc(Cl)c(OC)c(C(=O)NC[C@@H]2CCCN2CC)c1O | inactive
c1ccc2c3c([nH]c2c1)C(C1CCCCC1)N(Cc1ncc[nH]1)CC3 (stereo unspecified) | inactive
Cc1ccc(C(=O)Nc2sc(Cc3ccc4c(c3)OCO4)c(C)c2C(N)=O)cc1 | inactive
CCN(CC)c1ccc(NC(=O)c2cccc(F)c2)c(C)c1 | inactive
Cn1ncc(Cl)c1C(=O)NC1CCCC1 | inactive
O=C(Nc1ccc(N2CCOCC2)cc1)c1cnccn1 | inactive
COc1ccccc1N1CCN(CCCNC(=O)C2CCCN(c3ncnc4c3nc3n4CCCCC3)C2)CC1 (stereo unspecified) | inactive
CNC(=O)c1[nH]cnc1C(=O)N[C@@H](CCCCNC(=O)OC(C)(C)C)C(=O)OC(C)(C)C | inactive
CCOC(=O)c1c(-n2cccc2)sc2c1CCCC2=O | inactive
Cc1ccccc1C(=O)c1c[nH]c(C(=O)NCc2ccco2)c1 | inactive
O=c1c2cnn(-c3ccccc3)c2nc(-c2cccs2)n1-c1ccc(Cl)cc1 | inactive
Cc1ccc(OCC(=O)NNC(=S)NC(=O)C2CCCCC2)c(C)c1 | inactive
N#Cc1c(NC(=O)CCCC(=O)O)sc2c1CCCCC2 | inactive
COC(=O)CCNc1ccc2c(c1)OCCO2 | inactive
COc1ccc(C(=O)OCC(=O)c2c[nH]c3ccccc23)cc1OC | inactive
Clc1ccc(-c2nnc(NC3=NCCCCC3)o2)cc1 | inactive
O=C(O)c1ccc(-n2cncn2)c([N+](=O)[O-])c1 | inactive
CN(C)c1ccnc2sc(C(N)=O)c(N)c12 | inactive

SMILES | outcome
Cc1ccc(CNC(=O)C2CCN(S(=O)(=O)c3c(C)noc3/C=C/c3ccco3)CC2)cc1 | inactive
Cc1nc(N)nc(SCc2ccc([N+](=O)[O-])cc2)c1N | inactive
COc1cc(C(=O)Oc2ccccc2/C=N/NC(=O)c2ccc(C)c(Cl)c2)cc(OC)c1OC | inactive
COc1cc(/C=N/NC(=O)c2cccc(S(=O)(=O)N3CCOCC3)c2)cc(OC)c1O | inactive
CCCCCC(=O)NC(=S)Nc1ccc(Br)cc1C | inactive
O=C(N/N=C/c1cccc(O)c1)c1ccc2c(c1)OCCO2 | inactive
Cc1cccc(C)c1NC(=O)CN(C)C(=O)c1ccc(-c2cccc(C(F)(F)F)c2)o1 | inactive
COCCNC(=O)C(=O)NCC1OCCN1C(=O)c1ccc(Cl)cc1 (stereo unspecified) | inactive
COC(=O)c1ccc(/C=C(/NC(=O)c2ccccc2)C(=O)N2CCOCC2)cc1 | inactive
Cc1ccc(N=c2c([N+](=O)[O-])nn(-c3ccc4c(c3)OCCO4)n2O)cc1F | inactive
COc1ccc(C(=O)NC(=S)NNC(=O)c2ccc3ccccc3n2)cc1 | inactive
CC(=O)Nc1ccc(OCC(O)CNC(C)C)cc1 (stereo unspecified) | inactive
COc1ccc(-c2cnc(NCc3cc4c(cc3[N+](=O)[O-])OCO4)n2C)cc1 | inactive
Cc1ccc(-n2c(C)c([N+](=O)[O-])c3ccc(O)c(CN(C)C)c32)cc1 | inactive
O=C(Nc1ncccc1O)c1ccc(S(=O)(=O)NCc2ccco2)cc1 | inactive
O=C(/C=C/Nc1ccc(Br)cc1F)c1ccccc1 | inactive
CC(=O)c1c(C)[nH]c(C(=O)Nc2ccc(C)cn2)c1C | inactive
CN(C)c1cccc(C(=O)N/N=C/c2ccccc2F)c1 | inactive
Cc1ccsc1/C=N/NC(=O)c1ccc2c(c1)OCCO2 | inactive
COc1ccccc1C=NN=Cc1ccccc1O | inactive
CCc1nnc(NC(=O)c2ccc(S(=O)(=O)N3CCOCC3)cc2)s1 | inactive
CCCn1c(C)cc(C(=O)COC(=O)c2ccc[nH]c2=O)c1C | inactive

SMILES | outcome
CCn1c2ccccc2c2cc(/C=C(/C#N)C(N)=S)ccc21 | inactive
Oc1c(N=NC(=S)Nc2ccccc2F)c2ccccc2n1Cc1cccc(Cl)c1 | inactive
COC(=O)C1=C(C)N(c2cc(C)cc(C)c2)/C(=C/c2ccc(O)cc2)C1=O | inactive
COC(=O)/C=C/C(=O)Nc1cccc(C(F)(F)F)c1 | inactive
O=C(CN1CCN(S(=O)(=O)c2ccc(F)cc2)CC1)Nc1cccc(C(F)(F)F)c1 | inactive
CCOc1ccc(C(=O)Nc2nnc(SCC(=O)NCC3CCCO3)s2)cc1 (stereo unspecified) | inactive
CN=C1S/C(=C\c2ccc(O)c(Br)c2)C(=O)N1C | inactive
CC(=O)O[C@H]1CC[C@@]2(C)C(=CC[C@H]3[C@@H]4CC[C@H](C(C)=O)[C@@]4(C)CC[C@@H]32)C1 | inactive
NC(=O)C1(Nc2ccc([N+](=O)[O-])cc2)CCCC1 | inactive
Cc1ccccc1Cn1c(O)c(N=NC(=S)Nc2ccccc2F)c2ccccc21 | inactive
CCOc1ccc(NC(=O)Cn2cc(C(=O)CC)c3ccccc32)cc1 | inactive
COc1cccc(C(=O)Nc2nc3ccccc3[nH]2)c1 | inactive
O=C(O)c1ccc(N/N=C/c2ccc3ncccc3c2)cc1 | inactive
O=C(CSc1nc2ccccc2c(=O)n1CCCN1CCOCC1)Nc1ccc(Br)cc1 | inactive
CC(C)(C)c1ccc(C(=O)Nc2nnc(SCC(=O)NCC3CCCO3)s2)cc1 (stereo unspecified) | inactive
CCC(Oc1ccccc1)C(=O)NC1CCSC1=O (stereo unspecified) | inactive
O=C(NC1CCCCC1)N1CCN(c2ccc([N+](=O)[O-])cc2)CC1 | inactive
CCOC(=O)c1sc2nc(C)nc(NCc3ccccc3)c2c1C | inactive
